Paper PMC12136788
Numbering of substitutions follows the chain as printed. Over roughly 5,800 sequences, “enrichment r” has its median near 0.68; the highest 2% begin near 11. This is one part of a sample in which the highest values are shown more often than they occur.

T1: UNK ZnF1-6 (called full-length) (human, UniProt Q9C0B0 30-357)
T1 sequence: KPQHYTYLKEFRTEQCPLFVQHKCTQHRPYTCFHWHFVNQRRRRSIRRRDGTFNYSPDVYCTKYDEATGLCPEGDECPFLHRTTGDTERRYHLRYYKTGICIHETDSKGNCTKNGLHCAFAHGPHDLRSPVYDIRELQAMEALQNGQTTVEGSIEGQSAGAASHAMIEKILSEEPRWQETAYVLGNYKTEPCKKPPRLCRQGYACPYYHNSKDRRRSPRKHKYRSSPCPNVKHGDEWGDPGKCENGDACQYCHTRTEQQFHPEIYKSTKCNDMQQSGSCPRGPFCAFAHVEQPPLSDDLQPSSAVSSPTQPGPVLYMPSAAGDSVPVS

B1: chr16:70160055:70160156:+|3pUTR|ENSG00000090857|msi1|total|mutant (ssRNA)
RNA: GGGAGUUCUACAGUCCGACGAUCUUGUGCUCACCACGAAGGAUGGUCUCUGCCUUCUCUUGUCGGUGUAUGCCAUCUGAACCCCGGAACACAAAGUAUAUUGGCCUCAAACGGAGACCCAGGGUUGCCAGUUUUCCGUGGGCCCAACAGAGGAUUGAGCAUCA
B2: chr12:68660398:68660499:+|3pUTR|ENSG00000127314|msi1|FALSE|unique (ssRNA)
RNA: GGGAGUUCUACAGUCCGACGAUCUUGAGGUGGCCAAAUGUAAACUAAAAGCCUUAAUUAAAGUGGUGCAAUUUUGUAUAACUUAGCAUCAGUAGUUCAAUAAAUUUGGAUUGCCAUGCAAGGGCUUGCAUUAUAAUUACUUGCCAACAGAGGAUUGAGCAUCA
B3: chr4:186588032:186588133:-|3pUTR|ENSG00000083857|msi1|FALSE|unique (ssRNA)
RNA: GGGAGUUCUACAGUCCGACGAUCUUUUUUUACUAUAACCAGGGUUUCAUUCUGUCUUUUUCCACUGAAGUGUGACAUUUUGUUAGUACAUUUCAGUGUAGUCAUUCAUUUCUAGCUGUACAUAGGAUGAAGGAGAGAUCAGAUCAACAGAGGAUUGAGCAUCA
B4: chr1:225496770:225496921:-|3pUTR|ENSG00000154380|msi1|FALSE|unique (ssRNA)
RNA: GGGAGUUCUACAGUCCGACGAUCUUUUUUAAUUGCAGACAGUAAUGCAUGUCACACUAAUAUGUAGUGGCCUUUUCAAGGCCUAGUCCCAGGGAAAACAUUUUGUAGAGUAUAGGGGAGUGGGAGGAAGGGGAGGAAUAAUUUCAACAGAGGAUUGAGCAUCA
B5: chr13:45969211:45969312:-|CDS|ENSG00000123200|unk|FALSE|unique (ssRNA)
RNA: GGGAGUUCUACAGUCCGACGAUCGUCCCUGACCGUACAGAGGUGACAGAAGCAGAGCAUACUGCCACCGCCACGACUCCUGGUAGUACCCCUUCUCCUCUAUCUUCUCUUCUUCCUCCUCCACCGCCUGUGGCUACUGCCACUCAACAGAGGAUUGAGCAUCA
B6: ENSG00000107863:be:win_5851|CDS_3pUTR|ENSG00000107863|bound_else_gene|NA|bound_elsewhere_windowed (ssRNA)
RNA: GGGAGUUCUACAGUCCGACGAUCAAAGCAGAGUUUCAUCCCUGUCUUUAAACUGGGGGUAUGUCCACUCUAGCAAGUAAAAAAACUACUGUUACACGUUCCAGUAACUCUGUCAAUAUUUUCUUGUAUCAGAAUUGUUAUUAUCAACAGAGGAUUGAGCAUCA
B7: ENSG00000198589:be:win_7901|CDS|ENSG00000198589|bound_else_gene|NA|bound_elsewhere_windowed (ssRNA)
RNA: GGGAGUUCUACAGUCCGACGAUCCUCGUUCUGAGUCAUAUAUUGGGGGAAAUUGCUACAUUCUCUCAGGGUCACGUGAUGCAACUCUUUUGCUGUGGUAUUGGAAUGGAAAAUGCAGUGGGAUUGGAGAUAACCCAGGCAGUGCAACAGAGGAUUGAGCAUCA
B8: chr13:106491723:106491923:-|3pUTR|ENSG00000125266|msi1|total|mutant (ssRNA)
RNA: GGGAGUUCUACAGUCCGACGAUCCAGACUCAGCUGCUAUACUUAUCACAUUUUAUUAAACACAGGGAAAGCAUUCCGGAGAACCGCAGAGAGCCAAAUCUGACCUAAAAGUUGAAAAGCCAAAGGUCAAACAGGCUGUAAUUCCAACAGAGGAUUGAGCAUCA
B9: chr1:178849534:178851128:-|three_prime_utr|ENSG00000116194|control|control|control (ssRNA)
RNA: GGGAGUUCUACAGUCCGACGAUCCUACACAGAAAGUUUUUAAAAUGAAUUUUACCGUAACUAUAAAAGGGAACCUAUAAAUGUAGUUUCAUCUGUCGUCAAUUACUGCAGAAAAUUAUGUGUAUCCACAACCUAGUUAUUUUACAACAGAGGAUUGAGCAUCA
B10: chr15:52550141:52550321:-|3pUTR|ENSG00000128989|msi1|FALSE|unique (ssRNA)
RNA: GGGAGUUCUACAGUCCGACGAUCAGAUGUCACUUUAGUAAAAUACCAAUUUAGUUUUACUUGUGGCUUAUCUAGUUAGAACUUAGCAGACUUUACUGGGACAAGUUUACUGCUCUUGUAGGAGCUCCUCUCACAAGUAGUUGUCAACAGAGGAUUGAGCAUCA
B11: chr1:9729969:9730061:-|3pUTR|ENSG00000171603|msi1_unk|total|mutant (ssRNA)
RNA: GGGAGUUCUACAGUCCGACGAUCGUUUUUAUUUUUUCCAAACCCGUGCAUGUAUAAAUAAUGGCAGGAUGGGGGGUACUGUGCCGAUGAUUAACUGACUUUUUAAUAUUUUGUAAAUAAAUCGGAUUCCUUGUGUCCUUUGUGCAACAGAGGAUUGAGCAUCA
B12: chr10:16593140:16593241:-|3pUTR|ENSG00000148484|unk|FALSE|unique (ssRNA)
RNA: GGGAGUUCUACAGUCCGACGAUCUUAUUUUUCUUUUCACUCUCUUUCUAAUGCUUCCCACCUUACCUUUUAGAUUCUUUUGCUAGGUGGGAGAUUGUUAUAAGGUCUUUAAACCAUUUCCAUUUGUUUCUUUAACAUUACCAACAACAGAGGAUUGAGCAUCA
B13: chr1:9729969:9730061:-|3pUTR|ENSG00000171603|msi1_unk|FALSE|overlapping (ssRNA)
RNA: B11 RNA with C43U, C44A, C83U, C84A
B14: chr1:93361585:93361687:+|3pUTR|ENSG00000117505|unk|total|mutant (ssRNA)
RNA: GGGAGUUCUACAGUCCGACGAUCUUUAACUUGCCGUUACCGUUUACUUAUUGUUUUCCGAAUUACUUUUACAUUUUCCCAACCCGAUGGCCCCGAGUCCAACAUUACCUUUUGAGAUGACAUUAUUGUCUCCAUAAUUGAGUGCAACAGAGGAUUGAGCAUCA
B15: chr1:93361585:93361687:+|3pUTR|ENSG00000117505|unk|FALSE|unique (ssRNA)
RNA: B14 RNA with C33U, C34A, C39U, C40A, C57U, C58A, C83U, C84A, C92U, C93A
B16: chr11:119045269:119045370:-|3pUTR|ENSG00000149428|msi1|FALSE|unique (ssRNA)
RNA: GGGAGUUCUACAGUCCGACGAUCUGUGGUUAAAAAUGGAAACUGUUCUCCUCCCCAGCCCCACUCCCUGUUCCCUACCCAUAUAGGCCCUAAAUUUGGGAAAAAUCACUAUUAAUUUCUGAAUCCUUUGCCUGUGGGUAGGAACAACAGAGGAUUGAGCAUCA
B17: chr3:89481969:89482070:+|3pUTR|ENSG00000044524|msi1|FALSE|unique (ssRNA)
RNA: GGGAGUUCUACAGUCCGACGAUCAUAUGUGUUUACUUUAAACUUGUCUUUUCAAAAUAUUACUCAGUUUAUGUUGUACAAUGUAGAUGGCCUCUUACUAAUGUAAAAUGAUUUGUAGUGGAAACAUUUAUAUUUUUAUAAUAACAACAGAGGAUUGAGCAUCA
B18: chr1:162523450:162523604:+|3pUTR|ENSG00000152332|msi1|FALSE|unique (ssRNA)
RNA: GGGAGUUCUACAGUCCGACGAUCAGACUAAGUUGUGCCAGAUGUAAAUCAACCCCUCUUUUAGUUUACUUUAGACUUUGUAUUAGCUCAUCUUUUUUGUAGUAAAUCUAUAGUUUUAAGGUUUCUCAAGAUGUGGCUCUACCUCAACAGAGGAUUGAGCAUCA
B19: chr2:5695263:5695412:+|3pUTR|ENSG00000176887|msi1_unk|FALSE|overlapping (ssRNA)
RNA: GGGAGUUCUACAGUCCGACGAUCUGGUGAUAUAGACCUCAGAGCUGUUAUCUUAGUUUAAAGAUUGUAUAUGUACUGUACUAUAGUAGGACUUUAUGUAUCUCAUACGCUGUGAUGUGGAUGGGGCCCCAGAUGGAAGGUUUGCAACAGAGGAUUGAGCAUCA
B20: chr14:53039561:53039662:-|3pUTR|ENSG00000100523|unk|total|mutant (ssRNA)
RNA: GGGAGUUCUACAGUCCGACGAUCUCAAACUAUAUUUUUGUUACAGCAAACUACAUUCCAUUUGCCUUUAAAUGCUUGCAUUUCCGUUAUUGUACUGGCUACCUGUUUUUGUCUGCCCAGCAUCCUGUUUCCCCUCCUUUUGGACAACAGAGGAUUGAGCAUCA
B21: chr10:17315694:17315795:-|3pUTR|ENSG00000148488|unk|FALSE|unique (ssRNA)
RNA: GGGAGUUCUACAGUCCGACGAUCCUUCUUCCUCCCUGUCCAUCCCACCCUCGUCCCCAGAAAAUUCCUAAUCUGUUUUUCUAUAGACAUUUACAUUUUUACACUAUAGACUGUUUACAUUUUUUAGAAUUUUAUAUAAAUGGACAACAGAGGAUUGAGCAUCA
B22: chr1:180885316:180885399:+|3pUTR|ENSG00000143324|msi1_unk|FALSE|overlapping (ssRNA)
RNA: GGGAGUUCUACAGUCCGACGAUCUUGGCAGCCAUUUCUCCCAGCAGUUUUAAAGGAUGAACAUUGGAUUUCAUGCCAUCCCAUAGAAAACCUGUUUUAAAAUUUUAGGGAUCUUUACUUGGUCAUACAUGAAAAGUACACUGCCAACAGAGGAUUGAGCAUCA

target: T1, UNK ZnF1-6 (called full-length); assay: nsRBNS (natural sequence RNA bind-n-seq); RBNS binding buffer (assumed for nsRBNS): 25 mM Tris pH 7.5, 150 mM KCl, 3 mM MgCl2, 0.01% Triton X-100, 500 ug/ml BSA, 20 U/ml SUPERase-In, 4 C; UNK is unkempt and MSI1 is Musashi-1; names of the RNAs are library labels; protein concentration not given here; high values mean tight binding

Binder | binding signal
B1 | 0.469 enrichment R
B2 | 0.685 enrichment R
B3 | 1.31 enrichment R
B4 | 7.59 enrichment R
B5 | 1.84 enrichment R
B6 | 0.426 enrichment R
B7 | 0.728 enrichment R
B8 | 1.05 enrichment R
B9 | 2.6 enrichment R
B10 | 2.25 enrichment R
B11 | 1.54 enrichment R
B12 | 4.14 enrichment R
B13 | 22 enrichment R
B14 | 4.48 enrichment R
B15 | 152 enrichment R
B16 | 0.528 enrichment R
B17 | 1.68 enrichment R
B18 | 58.2 enrichment R
B19 | 1.36 enrichment R
B20 | 0.468 enrichment R
B21 | 25.2 enrichment R
B22 | 1.91 enrichment R
